Screening results deposited in PubChem by National Center for Advancing Translational Sciences (NCATS).
HepG2 viability: kills HepG2 cells in TGF-b inhibitor counter-screen; HepG2 CAGA-GFP viability, ATP luminescence, 18 h; Potency, µM (doses to about 46.1 µM), for inactives: at the top dose activity change, negative = cytotoxicity, usual class: cytotoxic; 410,000 tested, 0.76% active; further: potency means the concentration at half of the fitted maximal effect
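HepG2 CAGA-GFP cells (1000/well, DMEM with 1% FBS) received compound, then TGF-beta at 500 pg/mL final, and were incubated 18 hours at 37 degrees C. Viability was read by CellTiter-Glo luminescence. Media-only wells were set as complete cell-killing and DMSO as no toxicity.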
DT40 TDP1 CPT: growth inhibition of DT40 Tdp1-/-;hTDP1 cells with camptothecin (screen for TDP1 inhibitors) | chicken DT40 Tdp1-/-;hTDP1 cells + 20 nM CPT, ATP luminescence, 48 h | Potency, µM (highest dose often 46.2 µM), for inactives: at the highest dose activity change, negative = growth inhibition, most hits filed as inhibitors | AID 686979 | 420,000 tested, 12% active; further: potency means the concentration at half of the fitted maximal effect; on the % scale 0 is the no-effect control and ±100 the full control effect; nearly all actives have a fitted effect of over 55% in size
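Cell growth measured by CellTiter-Glo luminescence after a minimum 48 h, 37 C compound exposure with 20 nM CPT in Tdp1-knockout DT40 cells stably expressing hTDP1, seeded 400/well; qHTS titration format.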
ASM inhibitor: inhibitors of human secretory acid sphingomyelinase. P17405. placental ASM, HMU-PC fluorogenic substrate, 60 min. Potency, µM (top dose mostly 57.5 µM), for inactives: top-dose activity change, negative = inhibition, usual class: inhibitors. 340,000 tested, 0.006% active; further: potency means the concentration at half of the fitted maximal effect
Target sequence (P17405 47-631 limits assumed): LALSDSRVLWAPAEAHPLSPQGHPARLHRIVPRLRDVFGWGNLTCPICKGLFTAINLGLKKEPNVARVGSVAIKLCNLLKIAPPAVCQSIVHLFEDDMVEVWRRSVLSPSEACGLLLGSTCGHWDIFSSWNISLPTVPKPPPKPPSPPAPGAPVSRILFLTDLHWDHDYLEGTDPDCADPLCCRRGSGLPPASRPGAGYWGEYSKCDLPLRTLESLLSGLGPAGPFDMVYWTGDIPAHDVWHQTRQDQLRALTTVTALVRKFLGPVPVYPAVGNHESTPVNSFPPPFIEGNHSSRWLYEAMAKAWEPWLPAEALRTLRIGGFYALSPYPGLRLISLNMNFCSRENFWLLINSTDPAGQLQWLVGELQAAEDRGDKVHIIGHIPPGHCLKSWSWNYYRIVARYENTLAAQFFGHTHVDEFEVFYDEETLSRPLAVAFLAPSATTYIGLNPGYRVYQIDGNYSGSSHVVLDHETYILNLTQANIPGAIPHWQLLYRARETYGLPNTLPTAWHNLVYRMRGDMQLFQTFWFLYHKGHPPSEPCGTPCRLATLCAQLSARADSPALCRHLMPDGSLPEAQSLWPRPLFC
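Fluorescence read-out (Ex 386 nm, Em 447 nm) after stopping the reaction at pH 10. Enzyme: ASM from human placenta; substrate HMU-PC0, 9 uM final; 60 min, 37 °C. Compound preincubation 10 min, ambient temperature.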
IL1B secr inh: blocks inflammasome-driven IL-1 beta release | AID 743279 | THP-1 LPS/ATP IL-1B secretion, AlphaLISA, 16 h; stronger effect = lower value | activity change, % at 57.5 µM | 360,000 tested, 4.7% active; in the data active means activity change below about -50%; inconclusive means mostly about -30% to -49%; further: on the % scale 0 is the no-effect control and ±100 the full control effect
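Secreted IL-1B measured by AlphaLISA bead assay after 16 h compound exposure of THP-1 cells; compounds (final up to 57.5 uM) added 1 h before LPS (250 ng/mL) and ATP (1.25 mM) stimulation; lower signal means less secretion.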
DT40 TDP1 no CPT: qHTS for Inhibitors of human tyrosyl-DNA phosphodiesterase 1 (TDP1): qHTS in cells in absence of CPT | DT40 Tdp1-/- hTDP1 cells, no CPT, ATP luminescence, 48 h | Potency, µM (top dose mostly 46.2 µM), for the others: at the top dose activity change, negative = growth inhibition, actives largely listed as inhibitors | 420,000 tested, 15% active | AID 686978, 2013; further: potency means the concentration at half of the fitted maximal effect; on the % scale 0 is the no-effect control and ±100 the full control effect; nearly all actives have a fitted effect of over 55% in size
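No-CPT arm: Tdp1-/-;hTDP1 DT40 cells (400/well) plus compounds, incubated ≥48 hr at 37 °C. Readout CellTiter-Glo luminescence.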
TGFb inhibitor: TGF-b pathway inhibition; HepG2 CAGA-GFP TGF-b/SMAD3 reporter, GFP fluorescence, 18 h; TGF-beta stimulated, 500 pg/mL final; Potency, µM (top dose mostly 46.1 µM), inactives show top-dose activity, negative = inhibition, most hits filed as inhibitors; 410,000 tested, 1.2% active; AID 588855; further: potency means the concentration at half of the fitted maximal effect; on the % scale 0 is the no-effect control and ±100 the full control effect; nearly all actives have a fitted effect of over 65% in size
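First, reporter cells (HEPG2 CAGA-GFP) rested 2 h at 37 degrees C. Next, compounds were pinned in and TGF-beta added to 500 pg/mL final. After 18 h, GFP was imaged per cell and summed per well.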
* = called active by the depositor; i = inactive; ? = inconclusive; / = not tested or not shown. Hits are enriched below; roughly 19% of the tested compounds scored in any of these assays. Unless noted, the call rests on the fitted dose curve; in most records, active means well fitted curve in the direction sought with a large enough effect; inconclusive means small, poorly fitted or top-dose-only effect, or another doubt; inactive means no such curve, though single readings can be large; an effect the other way counts as inactive or inconclusive.

SMILES	HepG2 viability	DT40 TDP1 CPT	ASM inhibitor	IL1B secr inh	DT40 TDP1 no CPT	TGFb inhibitor
CCn1cc(C(=O)N2CCN(c3ccccc3F)CC2)c(=O)c2cc(S(=O)(=O)N(C)C3CCCCC3)ccc21	-2.4%	-7.2%	/	/	?	-4.9%
O=c1c2c3c(sc2n(Cc2cc(=O)n4ccccc4n2)c(=O)n1-c1ccccc1)CCC3	9.1%	2.5%	/	/	-8.5%	5.8%
CSc1ncc(C(=O)Nc2cc(C)ccc2C)c(C)n1	6.7%	-6.9%	-5.4%	33.8	13.0%	1.5%
O=[N+]([O-])c1ccc(/C=N/Nc2nc(N3CCCC3)nc(N3CCCC3)n2)o1	-49.3%	23.1µM*	-8.6%	2.0	?	?
CCOc1cc(Br)cc(/C=C2\SC(=Nc3ccccc3)NC2=O)c1O	-81.6%	?	-18.4%	-19.8	?	10µM*
CC(=O)N1c2ccc(S(=O)(=O)N3CCC(C(=O)N4CCN(c5cc(Cl)ccc5C)CC4)CC3)cc2CC1C (stereo unspecified)	-11.1%	10.3µM*	-2.7%	-15.7	9.2µM*	-17.1%
COc1ccc(/C=C/C(=O)Nc2ccccc2C)cc1S(=O)(=O)N1CCOCC1	-21.8%	?	-25.2%	-24.2	-26.0%	?
Cc1cnc(CN2CCc3c([nH]c4ccccc34)C2CC(C)C)[nH]1 (stereo unspecified)	-16.1%	?	32.6%	?	?	-23.1%
O=S(=O)(c1ccccc1)c1nc(-c2ccc(Cl)cc2Cl)oc1N1CCCCCC1	-11.8%	23.1µM*	/	/	18.4µM*	-7.9%
CC(O)CNCc1ccc(Cl)cc1Cl (stereo unspecified)	-6.8%	-6.2%	-0.1%	30.1	-28.7%	-5.4%
CCc1ccccc1OCC(=O)N1CCN(c2ncccn2)CC1	-4.8%	?	-0.7%	-3.4	?	9.9%
COc1ccc(-c2cc(C(=O)NNC3=NCCC3)c3c(C)nn(-c4ccccc4)c3n2)cc1	-24.3%	?	-5.2%	-0.1	?	0.8%
O=C(Nc1cc(Cl)cc(Cl)c1)Nc1cnccn1	-6.9%	?	-2.3%	0.0	16.4µM*	-12.2%
CC(CCc1ccccc1)NCc1ccc(Cl)cc1Cl (stereo unspecified)	-39.2%	?	-0.7%	-70.4*	?	?
Cc1ccc(-c2csc3ncnc(N4CCN(S(=O)(=O)c5ccc(C#N)cc5)CC4)c23)cc1	1.7%	?	/	7.4	16.4µM*	-4.6%
COc1ccc2nc3n(c(=O)c2c1)-c1ncccc1C(=O)NC3CC(C)C (stereo unspecified)	-3.7%	13.8%	/	-0.1	5.4%	2.1%
CCOc1ccc(/C=C2\SC(=O)N(CCNC(=O)C3COc4ccccc4O3)C2=O)cc1OC (stereo unspecified)	-3.0%	11.6µM*	-2.9%	-53.3*	9.2µM*	?
COC(=O)c1ccc(NC(=O)C(c2ccccc2)N2Cc3ccccc3C2=O)cc1 (stereo unspecified)	-17.7%	?	/	/	?	?
Cc1cc(C)nc(N2CCN(c3ccc(F)cc3)CC2)n1	-3.4%	-20.0%	-1.1%	8.8	2.8%	-16.5%
CC(=O)Oc1ccc(OC(C)=O)c(S(=O)(=O)c2ccc(C)c(C)c2)c1	0.6%	-2.0%	-1.4%	18.5	-6.8%	-1.1%
O=[N+]([O-])c1ccccc1-c1cc(-c2ccccc2O)n[nH]1	-16.2%	?	-8.5%	-74.1*	?	?
CCOc1ccc(CNC(=O)Cn2ccc3cc(S(=O)(=O)N4CCCC4)ccc32)cc1	-79.2%	-28.8%	-4.5%	11.6	-14.4%	7.0%
O=C(O)/C=C/C(=O)Nc1ccc(N2CCOCC2)nc1N1CCOCC1	-53.2%	20.6µM*	3.6%	-6.8	23.1µM*	13.9%
O=C(NC(Nc1ncc(S(=O)(=O)c2ccc([N+](=O)[O-])cc2)s1)(C(F)(F)F)C(F)(F)F)c1ccc(Cl)cc1	-39.2%	?	-6.2%	-76.2*	14.6µM*	?
CCOc1ccc2c(c1)C(C)=CC(C)(C)N2S(=O)(=O)c1ccc(C)cc1	-29.6%	?	-2.3%	26.2	6.51µM*	?
SMILES	HepG2 viability	DT40 TDP1 CPT	ASM inhibitor	IL1B secr inh	DT40 TDP1 no CPT	TGFb inhibitor
O=C(O)/C=C\c1cc2c(cc1[N+](=O)[O-])OCO2	10.1%	3.1%	-1.2%	3.8	-0.4%	16.7%
CCC(=C(c1ccc(OC)cc1)c1ccc(OC)cc1)c1cn(CC(O)CN2CCN(C)CC2)c2ccccc12 (stereo unspecified)	12.6µM*	10.3µM*	-26.5%	-106.5*	13µM*	?
CCc1ccc(C(C#N)=CC=Cc2ccccc2)cc1	-16.5%	?	/	?	20.6µM*	-2.7%
Cc1ccc(C(=O)N/C(=C\c2ccco2)C(=O)NCCN2CCOCC2)cc1C	-23.2%	3.2%	1.6%	i	-0.2%	-5.5%
CCN(CC(=O)NC1CCS(=O)(=O)C1)S(=O)(=O)c1cc(Br)ccc1Br (stereo unspecified)	5.3%	-0.5%	/	9.7	0.4%	-41.2%
COc1cc2c(-c3ccc4[nH]ccc4c3)c(-c3ccc(C#N)cc3)oc(=O)c2cc1OC	4.4%	14.6µM*	101.9%	8.5	5.8µM*	-18.9%
CCOC(=O)c1c(C)c(-c2ccccc2)n(CC(=O)NCCC(C)C)c1C	1.5%	?	0.6%	8.9	10.3µM*	-9.0%
CC(C)N(C)c1ncnc2c1ncn2[C@H]1CN(Cc2ccc(-c3ccccc3)cc2)C[C@@H](CO)O1	-87.3%	7.31µM*	/	-13.4	6.51µM*	?
O=C(NOC(=O)c1ccccc1)c1ccccc1	-20.8%	?	1.5%	2.9	23.1µM*	-7.3%
Cc1ccc(C)c(N2CCN(C(=O)C3CCCN(S(=O)(=O)c4cnc[nH]4)C3)CC2)c1 (stereo unspecified)	-14.6%	?	0.2%	-12.7	?	3.4%
CCOc1ccccc1/C=N/Nc1nc2c(N)ncnc2n1[C@H]1O[C@@H](CO)[C@H](O)[C@@H]1O	0.4%	?	-1.6%	22.3	?	2.4%
Cc1cc(C)c2sc(N(CCCN(C)C)C(=O)CN3C(=O)c4ccccc4C3=O)nc2c1	-64.9%	?	-6.5%	0.0	?	?
COc1ccccc1-n1c(SCC(=O)NCc2ccc3c(c2)OCO3)nc2cc([N+](=O)[O-])ccc21	5.6%	4.11µM*	-2.2%	?	20.6µM*	3.0%
CC(C)n1nccc1NC(=O)Nc1ccccc1	7.7%	-18.6%	7.3%	11.3	?	-4.6%
O=C(NCc1ccccc1C(F)(F)F)c1cccc2c1C(=O)c1ccc(N3CCOCC3)cc1S2(=O)=O	-19.9%	-23.6%	5.8%	12.6	-14.0%	-5.4%
